PubChem BioAssay (NCI)
Compounds without any hit were thinned out: in the full panel of roughly 83,000, 20% have a hit.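 Plates (96-well) were seeded with cells, treated with compound at one concentration, and incubated for 48 hours before percent growth was determined.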 Activity calls are given as the source filed them. How the source made its calls: active means growth percent below 10; inactive means the rest.

Assays:
Assay in all cases: NCI-60 one-dose screen, 48 h (100 = growth as untreated, 0 = no growth, -100 = all killed)
Details in all cases: 10 µM unless noted
[1] = tested on: SR leukemia
[2] = tested on: RPMI-8226 leukemia
[3] = tested on: OVCAR-8 ovarian
[4] = tested on: OVCAR-5 ovarian
[5] = tested on: OVCAR-4 ovarian
[6] = tested on: SK-OV-3 ovarian
[7] = tested on: IGROV1 ovarian
[8] = tested on: OVCAR-3 ovarian
[9] = tested on: HS 578T breast
[10] = tested on: NCI/ADR-RES ovarian

Measured: growth

Cc1cn(C)cn1
inactive: [1] 99.4% | [2] 102% | [3] 106% | [4] 102% | [5] 100% | [6] 120% | [7] 117% | [8] 108% | [9] 138% | [10] 109%

Nc1c(Cl)cc(/C=C2\C=Cc3ccccc32)cc1Cl
inactive: [1] 93.9% | [2] 107% | [3] 104% | [4] 102% | [5] 107% | [6] 102% | [7] 103% | [8] 111% | [9] 115% | [10] 101%

OC1CSSC1Cn1cnc2c(Nc3ccc(OCc4cccc(F)c4)c(Cl)c3)ncnc21 (stereo not given)
inactive: [3] 37.4% | [4] 41% | [7] 41.4% | [9] 59.2%
active: [1] -29.9% | [2] -37.5% | [5] 4.03% | [6] -8.67% | [8] -70.2% | [10] 1.93%

COCCn1cc(-c2nc(-c3cc4cccnc4n3C)cs2)c2ccccc21
inactive: [1] 10.1% | [2] 55.7% | [3] 39% | [4] 49% | [5] 25.1% | [6] 58.7% | [7] 43.7% | [8] 31.5% | [9] 61.5% | [10] 13.3%

CSc1nc2ccc(C)cc2cc1/C=C1/C=C(c2ccccc2)NC1=O
inactive: [1] 10.1% | [2] 57.3% | [3] 55.5% | [4] 63.9% | [6] 76.2% | [7] 25.6% | [9] 28.9% | [10] 51.6%
active: [5] -51.9% | [8] 6.24%

C=C1C(=O)O[C@H]2[C@H]1CC/C(COC(=O)NCc1ccc(Cn3c(=O)sn(-c4ccc(I)cc4)c3=O)cc1)=C\CC[C@@]1(C)O[C@@H]21
active: [2] 7.56%
inactive: [1] 63% | [3] 82.1% | [4] 96.5% | [5] 58.9% | [6] 100% | [7] 67.5% | [8] 23.7% | [9] 85.7% | [10] 106%

CC(C)c1ccc2c(c1)CC[C@H]1[C@](C)(C(=O)OCC#CCN3CCCC3)CCC[C@]21C
inactive: [1] 52.5% | [2] 47.5% | [3] 89% | [4] 85.8% | [5] 64.4% | [6] 88.4% | [7] 90.5% | [8] 77.6% | [9] 87.6% | [10] 82.2%

O=C(Nc1cccnc1Nc1ccccc1)c1cn(Cc2cccc(Oc3ccccc3)c2)nn1
inactive: [1] 26.6% | [2] 57.2% | [3] 71.4% | [4] 103% | [5] 86.9% | [6] 77.1% | [7] 78.1% | [8] 52.6% | [9] 40.8% | [10] 33.8%

Cc1cccc(-c2nc(C(C)C)sc2-c2ccnc(NCCCNS(=O)(=O)c3ccc(Cl)cc3)c2)c1
inactive: [1] 54.6% | [2] 69.2% | [3] 81.4% | [4] 95.3% | [5] 82.8% | [6] 72.9% | [7] 70.5% | [8] 76.8% | [9] 82% | [10] 58.9%

N#Cc1c(-c2ccc(Cl)cc2)nc(NN=Cc2ccc[nH]2)nc1N1CCOCC1
inactive: [1] 31.2% | [3] 85.1% | [4] 99.6% | [5] 72.6% | [6] 84.7% | [7] 67.9% | [8] 45.6% | [9] 95% | [10] 84.5%
active: [2] 6.36%

O=C(O)c1cn(C2CC2)c2cc(N3CCN(C(=O)N/N=C/c4cccc5ccccc45)CC3)c(F)cc2c1=O
inactive: [1] 88.5% | [2] 110% | [3] 95.3% | [4] 110% | [5] 98.3% | [6] 87% | [7] 94.5% | [8] 104% | [9] 96.2% | [10] 105%

CN(C)CCC(CCN(C)C)(C(=O)O)c1ccccc1
inactive: [1] 110% | [2] 99.8% | [3] 102% | [4] 99.2% | [5] 105% | [6] 102% | [7] 93.7% | [8] 113% | [9] 111% | [10] 112%

Cc1ccc2c(c1)nc(C)n2-c1ncnc2c1CC(C)c1cc(O)ccc1N2C (stereo not given)
active: [1] 6.97%
inactive: [2] 30.3% | [3] 40.6% | [4] 89% | [5] 67.5% | [6] 14.1% | [7] 51.4% | [8] 14.6% | [9] 34.7% | [10] 25.9%

CC1(/C=C/c2ccc(-c3ccccc3)cc2)CCn2cnc3ncnc(c32)N1O (stereo not given)
active: [10] 3.15%
inactive: [1] 18.3% | [2] 21.3% | [3] 25.7% | [4] 47.9% | [5] 36.6% | [6] 19.8% | [7] 15.3% | [8] 37.2% | [9] 55.5%

O=C(Nc1cccnc1Nc1ccc(Cl)cc1)c1cn(Cc2cccc(Oc3ccccc3)c2)nn1
inactive: [1] 21.5% | [2] 40.9% | [3] 53.8% | [4] 101% | [5] 83.9% | [6] 53% | [7] 77.6% | [8] 30.7% | [9] 39.9% | [10] 14.4%

C=CCn1cc(-c2nc3ccccc3s2)c2cc(-c3ccc4c5c(cccc35)C(=O)N(CCO)C4=O)ccc21
inactive: [1] 104% | [2] 99.3% | [3] 91.2% | [4] 92.9% | [5] 99.6% | [6] 107% | [7] 77.7% | [8] 105% | [9] 104% | [10] 98.3%

CC(=O)c1ccc(-n2cc(CN3CCN(c4cc5c(cc4F)c(=O)c(C(=O)O)cn5C4CC4)CC3)nn2)cc1
inactive: [1] 99.6% | [2] 47.9% | [3] 95.1% | [4] 103% | [5] 102% | [6] 84.9% | [7] 75.3% | [8] 90.4% | [9] 80.6% | [10] 87.9%

COc1cc(/C=C/C(=O)c2cc(OC)c(OC)c(OC)c2)ccc1Oc1nc2c(c(=O)n(C)c(=O)n2C)n1C
active: [1] 8.62% | [2] 6.12% | [4] 5.82% | [7] -8.8% | [8] -48.4% | [10] 0.709%
inactive: [3] 10.7% | [5] 19.1% | [6] 30.3% | [9] 26.7%

COc1ccccc1/C=C/C(=O)Nc1ccc(F)cc1
inactive: [1] 95% | [2] 85.4% | [3] 100% | [4] 108% | [5] 86.8% | [6] 81.5% | [7] 83.2% | [8] 104% | [9] 104% | [10] 101%

CCN1C(=O)N(CC)C2C1NN=c1s/c(=C\c3ccc(OC)cc3)c(=O)n12 (stereo not given)
inactive: [1] 12.1% | [2] 20.6% | [4] 29.4% | [5] 46.3% | [6] 40.5% | [7] 19.6% | [9] 21.6%
active: [3] -2.81% | [8] -16.5% | [10] 0.931%

COc1ccc(/C=C(\C(=O)NCc2cccnc2)S(=O)(=O)c2ccccc2)cc1OC
inactive: [1] 17.4% | [2] 18% | [3] 28.3% | [4] 45% | [5] 42.1% | [6] 81.1% | [7] 19.7% | [8] 19.7% | [9] 59.3% | [10] 83%

Cc1cccc(N2C(=O)/C(=C/C(Cl)=C/c3ccc([N+](=O)[O-])cc3)SC2=S)c1C
active: [1] 2.55% | [2] -13.1% | [3] 9.93% | [7] -40.5% | [8] -21.4% | [10] 7.84%
inactive: [4] 22.8% | [5] 19.8% | [6] 72.7% | [9] 27.8%
